{"source": "PubChem BioAssay AID2058", "about": "(Sanford-Burnham Center for Chemical Genomics, 2009)", "note": "Among all 290,000 compounds or so, about 150 (0.052%) were called active. The sample holds actives, similar compounds and a random draw of the others, so the mix is not that of the screen.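 The calls were made as follows: active = inhibition of at least 50% with at least 30 cells and total cytoplasm GFP at most 10,000,000; inconclusive = under 30 cells or total GFP of 10,000,000 plus; inactive = the rest.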 Measured potencies and affinities stand elsewhere."}
{"target": "G-protein coupled receptor 35 (Homo sapiens) (UniProt Q9HC97)", "sequence (Q9HC97 whole entry, looked up)": "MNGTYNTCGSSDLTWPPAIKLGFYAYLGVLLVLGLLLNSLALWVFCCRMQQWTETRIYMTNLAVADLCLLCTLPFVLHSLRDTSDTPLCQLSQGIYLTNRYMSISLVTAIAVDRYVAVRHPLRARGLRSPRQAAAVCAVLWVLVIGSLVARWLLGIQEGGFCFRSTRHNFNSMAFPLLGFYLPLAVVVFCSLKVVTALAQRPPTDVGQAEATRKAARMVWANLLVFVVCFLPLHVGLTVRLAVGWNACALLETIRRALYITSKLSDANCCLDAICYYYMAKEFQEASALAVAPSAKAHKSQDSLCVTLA", "test": "GPR35 antagonists blocking zaprinast-driven arrestin recruitment, primary screen, imaging, U2OS, beta-arrestin-GFP, zaprinast agonist (AID 2058)", "settings": "U2OS GPR35 beta-arrestin-GFP translocation imaging, zaprinast antagonism; at 10 µM; stronger effect = higher value"}
{"molecule": "CSc1nc2ccccc2cc1/C=C(\\C#N)c1cccc(Cl)c1", "inhibition": "3.7% (inactive)"}
{"molecule": "C=CCN1C=CC(=CC=C(C#N)C#N)C=C1", "inhibition": "29.6% (inactive)"}
{"molecule": "Cc1cccc(N=Cc2cc(Br)cc(Cl)c2O)c1", "inhibition": "-33.9% (inactive)"}
{"molecule": "CN(C)/C=C1\\SC(=S)N(c2ccc(Br)cc2)C1=O", "inhibition": "21.4% (inactive)"}
{"molecule": "CCc1nnc(NC(=O)c2cc(S(=O)(=O)N3CCOCC3)ccc2N2CCCCC2)s1", "inhibition": "4.8% (inactive)"}
{"molecule": "Cc1cccc(Oc2ncnc3onc(C)c23)c1", "inhibition": "-0.9% (inactive)"}
{"molecule": "CSc1nc2ccccc2cc1/C=C(\\C#N)c1cccc(C)c1", "inhibition": "55.3% (active)"}
{"molecule": "COc1ccc(NC(=S)N(CCN2CCOCC2)Cc2cc3cc4c(cc3[nH]c2=O)OCO4)cc1", "inhibition": "-1.5% (inactive)"}
{"molecule": "Cc1ccc(C2=NN(S(C)(=O)=O)C(c3ccc4c(c3)OCO4)C2)cc1", "note": "(configuration not stated)", "inhibition": "6.3% (inactive)"}
{"molecule": "CC(CCc1ccccc1)NC(=O)CCN1N=C(c2ccccc2)CCC1=O", "note": "(configuration not stated)", "inhibition": "-14.8% (inactive)"}
{"molecule": "CC(=O)n1cc(N(C(=O)CCl)c2ccc([N+](=O)[O-])cc2)c2ccccc21", "inhibition": "-2.4% (inactive)"}
{"molecule": "COc1ccc(OCC(O)CNC(=O)Nc2ccccc2)cc1", "note": "(configuration not stated)", "inhibition": "1.5% (inactive)"}
{"molecule": "O=C(CCCn1c(=O)[nH]c2cc(Cl)ccc2c1=O)NCCCN1CCCC1", "inhibition": "1.1% (inactive)"}
{"molecule": "Cc1ccc(NC(=O)C2C(c3ccccc3)C=CC(c3ccccc3)C2C(=O)O)cc1", "note": "(configuration not stated)", "inhibition": "-4.3% (inactive)"}
{"molecule": "COC(=O)c1cnn(-c2ccc(Cl)cc2)c1/C=N/NC(N)=S", "inhibition": "7% (inactive)"}
{"molecule": "CCN1CCN(C(=O)c2ccccc2NC(=O)c2ccc(Cl)cc2)CC1", "inhibition": "1% (inactive)"}
{"molecule": "COc1ccc(CNc2cc(C)nc3ccc(OC)cc23)cc1", "inhibition": "7.8% (inactive)"}
{"molecule": "CC(C)(C)OC(=O)N1CCN(c2ccc(CNC(=O)c3ccc(Cl)cc3)cc2)CC1", "inhibition": "4% (inactive)"}
{"molecule": "COC1CCN(C(=O)c2cc(COc3ccc(-n4cncn4)cc3)on2)CC1", "inhibition": "17.9% (inactive)"}
{"molecule": "CCN(CC)c1ccc2c(Cl)cc(=O)oc2c1", "inhibition": "4.5% (inactive)"}
{"molecule": "O=C(/C=C/c1ccncc1)c1cc(Cl)ccc1O", "inhibition": "96.6% (active)"}
{"molecule": "CN1C2C=C3C(C#N)=C(N)C(C#N)(C#N)[C@@H](c4ccsc4)[C@@H]3C1CC2", "note": "(some centres not stated)", "inhibition": "-6.4% (inactive)"}
{"molecule": "COc1ccc(/C=C/C(=O)NCC(=O)N/N=C/c2ccc(OC)cc2)cc1", "inhibition": "9% (inactive)"}
{"molecule": "CCOc1ccc(/C=N/NC(=O)Cc2csc(Nc3cccc(C(F)(F)F)c3)n2)c(OCC)c1", "inhibition": "-0.3% (inactive)"}
{"molecule": "COc1ccccc1N1CCN(S(=O)(=O)c2ccc(Cl)s2)CC1", "inhibition": "-2.5% (inactive)"}
{"molecule": "O=C(NCC1CC1)Nc1ccccc1", "inhibition": "-5% (inactive)"}
{"molecule": "COc1ccc2c(c1)NC(c1ccc(N(C)C)cc1)c1cccn1-2", "note": "(configuration not stated)", "inhibition": "83.6% (active)"}
{"molecule": "O=C(CCCN1C(=O)S/C(=C\\C=C\\c2ccccc2)C1=O)Nc1ccc(O)cc1", "inhibition": "18.5% (inactive)"}
{"molecule": "COc1ccc2nc3oc(C(=O)N4CCN(c5cccc(C(F)(F)F)c5)CC4)cc3cc2c1", "inhibition": "8.6% (inactive)"}
{"molecule": "O=S(=O)(NCCSc1ccccc1)c1cccs1", "inhibition": "-13.8% (inactive)"}
{"molecule": "O=C(NCC1CCCO1)c1cc2cc(Cl)ccc2[nH]1", "note": "(configuration not stated)", "inhibition": "2.4% (inactive)"}
{"molecule": "Cc1ccc(Cn2ncc3c(N4CCN(C)CC4)ncnc32)cc1", "inhibition": "-0.4% (inactive)"}
{"molecule": "CC(=O)Nc1sc(/C(C#N)=C\\c2cccc(Cl)c2)nc1-c1ccc(C)cc1", "inhibition": "18.1% (inactive)"}
{"molecule": "O=C(Nc1ccc2c(c1)oc1ccccc12)C1CC1", "inhibition": "1.2% (inactive)"}
{"molecule": "CC(=O)Nc1sc(N/N=C/c2ccc(C)cc2)nc1-c1ccc(C)cc1", "inhibition": "-2.6% (inactive)"}
{"molecule": "CC(C)(C)CC(C)(C)NC(=S)Nc1ccc(S(=O)(=O)N2CCOCC2)cc1", "inhibition": "-2.7% (inactive)"}
{"molecule": "Cn1cc(/C=C/c2cc[n+](C)cc2)c2cc(F)ccc21", "inhibition": "29.2% (inactive)"}
{"molecule": "COc1ccc(/C=C2\\SC(=S)N(CCC(=O)Nc3cccc(C(=O)O)c3)C2=O)cc1", "inhibition": "2.8% (inactive)"}
{"molecule": "CCc1ccccc1NC(=O)c1cccc(NC(=O)/C=C/c2ccco2)c1", "inhibition": "10.4% (inactive)"}
{"molecule": "N#CC1=C(N)C(C#N)(C#N)[C@H](c2ccoc2)[C@H]2CN(Cc3ccccc3)CC=C12", "inhibition": "9.6% (inactive)"}
{"molecule": "CCOC(=O)CCCSc1nc2sc3c(c2c(=O)[nH]1)CCC3", "inhibition": "1.8% (inactive)"}
{"molecule": "CCCCOc1ccc(C2C3CN(C(=O)OCC)CC=C3C(C#N)=C(N)C2(C#N)C#N)cc1OC", "note": "(configuration not stated)", "inhibition": "-1.9% (inactive)"}
{"molecule": "COc1ccc2c(c1)c(/C=C/c1cc[n+](C)cc1)cn2C", "inhibition": "48.7% (inactive)"}
{"molecule": "O=C(Nc1ccnn1C1CCN(Cc2ccc(OC(F)F)cc2)CC1)C1CCCC1", "inhibition": "9.2% (inactive)"}
{"molecule": "Oc1ccc(C2=NN(c3ccccc3)C(c3ccc(F)cc3)C2)cc1", "note": "(configuration not stated)", "inhibition": "78.6% (active)"}
{"molecule": "COc1ccc(/C=C(\\C#N)C(=O)NC(C)c2ccccc2)cc1O", "note": "(configuration not stated)", "inhibition": "9.9% (inactive)"}
{"molecule": "C=CCCCCCCCCc1nc(=S)[nH][nH]1", "inhibition": "-18.8% (inactive)"}
{"molecule": "Cn1c(=O)n(CC(=O)N2CCOCC2)c2ccccc21", "inhibition": "-9.9% (inactive)"}
{"molecule": "CCOC(=O)N1CC=C2C(C#N)=C(N)C(C#N)(C#N)[C@H](c3ccccc3OCC)[C@H]2C1", "inhibition": "2.1% (inactive)"}
{"molecule": "Cc1ccc(C(=O)C(C)OC(=O)c2cc3cc([N+](=O)[O-])ccc3oc2=O)cc1", "note": "(configuration not stated)", "inhibition": "-8.8% (inactive)"}
{"molecule": "CN1CCc2c(sc3nc(NN)n(Cc4ccccc4)c(=O)c23)C1", "inhibition": "12.8% (inactive)"}
{"molecule": "CCOC(=O)CN1CC23C=CC(O2)C(C(=O)NCc2ccccc2OC)C3C1=O", "note": "(configuration not stated)", "inhibition": "13.9% (inactive)"}
{"molecule": "CCN(CC)S(=O)(=O)c1ccc(Cl)c(NC(=O)c2ccccc2C)c1", "inhibition": "4.8% (inactive)"}
{"molecule": "Cc1oc(-c2ccc(Cl)cc2)nc1CS(=O)CC(=O)NCCCN(C)C1CCCCC1", "note": "(configuration not stated)", "inhibition": "-9.6% (inactive)"}
{"molecule": "Cc1ccc(S(=O)(=O)N/N=C/c2cccc(OC3CSC3)c2)cc1", "inhibition": "9.4% (inactive)"}
{"molecule": "CC(=O)Nc1ccc(C(=O)/C=C/c2ccco2)cc1", "inhibition": "-4.1% (inactive)"}
{"molecule": "O=C(NC1CCCCCC1)C1CCCN(S(=O)(=O)c2cccs2)C1", "note": "(configuration not stated)", "inhibition": "-5.5% (inactive)"}
{"molecule": "CCOC(=O)c1cnn(CCOC(=O)C2CC2)c1NC(=O)C1CC1", "inhibition": "-5.8% (inactive)"}
{"molecule": "CC(=O)c1ccc(N2CCN(c3ncc(C(F)(F)F)cc3Cl)CC2)cc1", "inhibition": "-3.2% (inactive)"}
{"molecule": "COc1ccc(N=C2S/C(=C\\c3ccc(OCC(=O)O)cc3)C(=O)N2CCc2c[nH]c3ccccc23)cc1", "inhibition": "-10.9% (inactive)"}
{"molecule": "Cc1ccc(S(=O)(=O)N(C)c2ccc(C(=O)NCCc3ccccc3)cc2)cc1", "inhibition": "3.9% (inactive)"}
{"molecule": "CCn1c(CC(=O)Nc2ccccc2F)nnc1SCC(=O)N1CCN(c2ccccc2)CC1", "inhibition": "-10.6% (inactive)"}
{"molecule": "COc1ccc(COc2ccccc2C(=O)Nc2ccccn2)cc1[N+](=O)[O-]", "inhibition": "15.8% (inactive)"}
{"molecule": "O=C(CSc1nnc(Cn2c(=O)sc3ccccc32)n1-c1ccccc1)NCC1CCCO1", "note": "(configuration not stated)", "inhibition": "15.8% (inactive)"}
{"molecule": "COC(=O)c1sc(S(=O)(=O)N2CCC(C)CC2)c(C(=O)OC)c1C", "inhibition": "10.9% (inactive)"}
{"molecule": "O=C(Nc1cc([N+](=O)[O-])ccc1N1CCCC1)c1ccco1", "inhibition": "-5% (inactive)"}
{"molecule": "C/C=C(\\C)C(=O)NCCN1C2=NC[C@@H](Cc3ccccc3)N2C[C@H]1Cc1ccc(O)cc1", "inhibition": "1% (inactive)"}
{"molecule": "Cc1ccc(-c2c(C(=O)N/N=C/c3ccc(C)o3)nnn2-c2nonc2N)cc1", "inhibition": "9.3% (inactive)"}
{"molecule": "Cc1ccc(OC(C)C(=O)Nc2ccc(S(=O)(=O)Nc3nccs3)cc2)cc1", "note": "(configuration not stated)", "inhibition": "-8.6% (inactive)"}
{"molecule": "CCn1c(O)c(/C=C/C=C/C=Nc2ccccc2)sc1=S", "inhibition": "-0.5% (inactive)"}
{"molecule": "COc1ccc(C)cc1Nc1n[n+](-c2ccccc2)c(-c2ccc(SC)cc2)s1", "inhibition": "20.4% (inactive)"}
{"molecule": "Nc1nc2ccc([N+](=O)[O-])cc2[nH]1", "inhibition": "20.4% (inactive)"}
{"molecule": "CC1=CC(=C(C#N)c2nc3ccccc3s2)C=C(C)N1CC1CCCO1", "note": "(configuration not stated)", "inhibition": "3.3% (inactive)"}
{"molecule": "O=C(Nc1ccc(C2=NCCN2)cc1)c1ccc(C(=O)Nc2ccc(C3=NCCN3)cc2)c(Cl)c1", "inhibition": "101% (active)"}
{"molecule": "COc1cc([C@@H]2[C@H]3CN(C)CC=C3C(C#N)=C(N)C2(C#N)C#N)cc2c1OCO2", "inhibition": "48.3% (inactive)"}
{"molecule": "Brc1ccc(N=C/C=C/C=C/Nc2ccc(Br)cc2)cc1", "inhibition": "40.6% (inactive)"}
{"molecule": "COc1cccc(/C=c2\\s/c(=C/C(=O)c3ccc(C)cc3)[nH]c2=O)c1OC", "inhibition": "-9.9% (inactive)"}
{"molecule": "CC(C(=O)NCc1ccco1)n1nc(-c2ccccc2)c2cc(Cl)ccc21", "note": "(configuration not stated)", "inhibition": "7.1% (inactive)"}
{"molecule": "CCOc1cc(N(CC)CC)ccc1/C=C(/C#N)c1nc2ccccc2[nH]1", "inhibition": "99.9% (active)"}
{"molecule": "O=C(Nc1ccc(S(=O)(=O)Nc2ccccc2)cc1)c1ccc(CN2CCOCC2)cc1", "inhibition": "-0.3% (inactive)"}
{"molecule": "CC[n+]1c(C=C2C=C(C)OC(C)=C2)sc2ccccc21", "inhibition": "11.8% (inactive)"}
{"molecule": "CC(C)[C@H](Nc1ccc(S(=O)(=O)N2CCOCC2)cc1[N+](=O)[O-])C(=O)OCC(=O)N(C(C)C)C(C)C", "inhibition": "11.5% (inactive)"}
